The text below walks through data of the supplement of paper PMC4022240.

Holding throughout (experiment): peptide microarray binding signal (635 nm), min-max normalized on array (fraction of array maximum); higher = stronger binding
Common to all, as to conditions: peptide region: H3 5-17

Experiment [1] concerns the target T1, HaloTag-ATRX ADD domain (163-292).
T1 chain: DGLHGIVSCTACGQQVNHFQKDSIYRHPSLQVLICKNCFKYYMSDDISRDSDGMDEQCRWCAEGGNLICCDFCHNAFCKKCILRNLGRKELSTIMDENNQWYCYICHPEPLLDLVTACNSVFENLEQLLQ
Summed up:
(§1)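 Triplicate spots of histone 13-mer peptide–cellulose conjugates with a Cy3 tracer were printed on nitrocellulose and probed for 1 h at 4°C with biotin-labelled HaloTag reader fusions (10 nM to 1 μM) plus streptavidin-Alexa Fluor 647 or rabbit histone antibodies (1:10,000 to 1:2,000) plus anti-rabbit Alexa 647. An Axon GenePix 4000B read the 635 nm channel. Binding signal is the spot-triplicate mean intensity after min-max scaling within each library.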

For experiment [2], the target named is HaloTag-ING2 PHD (mouse Ing2 200-280). Summed up:
as §1

In experiment [3] the target is anti-H3K4me3 antibody ab8580. In a few lines: as §1
Experiment [4] has as its target anti-H3K9me3 antibody ab8898. In a few lines: as §1
[5] abbreviates: peptide modifications: H3R8me1 H3S10ph, binder concentration: 1:2,000 dilution.
The mark [6] stands for this setting: peptide modifications: H3R8me1 H3S10ph, binder concentration: 1:10,000 dilution.
The mark [7] stands for this setting: peptide modifications: H3R8me2a H3T11ph, binder concentration: 1:2,000 dilution.
The mark [8] stands for this setting: peptide modifications: H3R8me2a H3T11ph, binder concentration: 1:10,000 dilution.
The mark [9] stands for this setting: peptide modifications: H3R8me2a H3K9me1, binder concentration: 1:2,000 dilution.
Setting [10] is: peptide modifications: H3R8me2a H3K9me1, binder concentration: 1:10,000 dilution.
[11] abbreviates: peptide modifications: H3R8cit H3K9me2, binder concentration: 1:2,000 dilution.
Setting [12] is: peptide modifications: H3R8cit H3K9me2, binder concentration: 1:10,000 dilution.
Setting [13] is: peptide modifications: H3R8me2a, binder concentration: 1:2,000 dilution.
Setting [14] is: peptide modifications: H3R8me2a, binder concentration: 1:10,000 dilution.
[15] abbreviates: peptide modifications: H3R8me1, binder concentration: 1:2,000 dilution.
Where [16] appears, read: peptide modifications: H3R8me1, binder concentration: 1:10,000 dilution.
Where [17] appears, read: peptide modifications: H3R8me1 H3K9me1, binder concentration: 1:2,000 dilution.
The mark [18] stands for this setting: peptide modifications: H3R8me1 H3K9me1, binder concentration: 1:10,000 dilution.
Where [19] appears, read: peptide modifications: H3R8me1 H3K9me3, binder concentration: 1:2,000 dilution.
Setting [20] is: peptide modifications: H3R8me1 H3K9me3, binder concentration: 1:10,000 dilution.
The mark [21] stands for this setting: peptide modifications: H3R8cit, binder concentration: 1:2,000 dilution.
The mark [22] stands for this setting: peptide modifications: H3R8cit, binder concentration: 1:10,000 dilution.
The mark [23] stands for this setting: peptide modifications: H3R8cit H3T11ph, binder concentration: 1:2,000 dilution.
The mark [24] stands for this setting: peptide modifications: H3R8cit H3T11ph, binder concentration: 1:10,000 dilution.

± gives the standard deviation.

B1: H3 5-17 Q T A Rme K Sph T G G K A P R (peptide)
chain: QTARKSTGGKAPR
As for B1, the “peptide microarray binding signal” value in experiment [1] (peptide modifications: H3R8me1 H3S10ph, binder concentration: 50 nM) was 0.0079 ± 0.00028; in experiment [1] (peptide modifications: H3R8me1 H3S10ph, binder concentration: 500 nM), 0.0149 ± 0.003; in experiment [2] (peptide modifications: H3R8me1 H3S10ph, binder concentration: 10 nM), 0.0175 ± 0.0014; in experiment [2] (peptide modifications: H3R8me1 H3S10ph, binder concentration: 100 nM), 0.0298 ± 0.002; in experiment [3] (setting [5]) it was 0.00208 ± 0.00022; in experiment [3] (setting [6]), 0.00217 ± 0.00011. The “peptide microarray binding signal” value in experiment [4] (setting [5]) was determined as 0.00359 ± 0.00056; in experiment [4] (setting [6]), 0.00306.

B2: H3 5-17 Q T A Rme2a K S Tph G G K A P R (peptide)
chain: QTARKSTGGKAPR
As for B2, the “peptide microarray binding signal” value was 0.00567 ± 0.00028 in experiment [1] (peptide modifications: H3R8me2a H3T11ph, binder concentration: 50 nM); 0.008 ± 0.00083 in experiment [1] (peptide modifications: H3R8me2a H3T11ph, binder concentration: 500 nM); 0.0111 ± 0.00069 in experiment [2] (peptide modifications: H3R8me2a H3T11ph, binder concentration: 10 nM); 0.0171 ± 0.0015 in experiment [2] (peptide modifications: H3R8me2a H3T11ph, binder concentration: 100 nM); 0.00181 ± 0.00016 in experiment [3] (setting [7]); 0.00257 ± 6e-05 in experiment [3] (setting [8]). In addition, the “peptide microarray binding signal” value in experiment [4] (setting [7]) came out at 0.0287 ± 0.023; in experiment [4] (setting [8]), 0.00409 ± 0.0015.

B3: H3 5-17 Q T A Rme2a Kme S T G G K A P R (peptide)
chain: QTARKSTGGKAPR
Regarding B3, the “peptide microarray binding signal” value in experiment [1] (peptide modifications: H3R8me2a H3K9me1, binder concentration: 50 nM) turned out to be 0.0102 ± 0.00047; in experiment [1] (peptide modifications: H3R8me2a H3K9me1, binder concentration: 500 nM) it was 0.0208 ± 0.00058; in experiment [2] (peptide modifications: H3R8me2a H3K9me1, binder concentration: 10 nM), 0.0329 ± 0.0037; in experiment [2] (peptide modifications: H3R8me2a H3K9me1, binder concentration: 100 nM) it was 0.0496 ± 0.0052; in experiment [3] (setting [9]), 0.0224 ± 0.003; in experiment [3] (setting [10]), 0.0247 ± 0.0017. The results for the “peptide microarray binding signal” value in experiment [4] (setting [9]) and in experiment [4] (setting [10]) were 0.0228 ± 0.0036 and 0.0159 ± 0.0016, respectively.

B4: H3 5-17 Q T A Rcit Kme2 S T G G K A P R (peptide)
chain: QTARKSTGGKAPR
Take B4: the “peptide microarray binding signal” value came out at 0.0094 ± 0.00026 in experiment [1] (peptide modifications: H3R8cit H3K9me2, binder concentration: 50 nM); 0.0211 ± 0.0019 in experiment [1] (peptide modifications: H3R8cit H3K9me2, binder concentration: 500 nM); 0.0388 ± 0.00083 in experiment [2] (peptide modifications: H3R8cit H3K9me2, binder concentration: 10 nM); 0.0648 ± 0.0026 in experiment [2] (peptide modifications: H3R8cit H3K9me2, binder concentration: 100 nM); 0.016 ± 0.0013 in experiment [3] (setting [11]); 0.0193 ± 0.00081 in experiment [3] (setting [12]). Moreover, the entries for the “peptide microarray binding signal” value in experiment [4] (setting [11]) and in experiment [4] (setting [12]) were 0.271 ± 0.036 and 0.197 ± 0.037, respectively.

B5: H3 5-17 Q T A Rme2a K S T G G K A P R (peptide)
chain: QTARKSTGGKAPR
In the case of B5, the “peptide microarray binding signal” value stood at 0.00386 ± 0.00017 in experiment [1] (peptide modifications: H3R8me2a, binder concentration: 50 nM); 0.00367 ± 0.00047 in experiment [1] (peptide modifications: H3R8me2a, binder concentration: 500 nM); 0.00346 in experiment [2] (peptide modifications: H3R8me2a, binder concentration: 10 nM); 0.0034 ± 0.00021 in experiment [2] (peptide modifications: H3R8me2a, binder concentration: 100 nM); 0.0114 ± 0.0019 in experiment [3] (setting [13]); 0.00793 ± 0.00067 in experiment [3] (setting [14]). In addition, the “peptide microarray binding signal” value in experiment [4] (setting [13]) was 0.00296 ± 0.00055; in experiment [4] (setting [14]), 0.00565 ± 0.0013.

B6: H3 5-17 Q T A Rme K S T G G K A P R (peptide)
chain: QTARKSTGGKAPR
With B6, the “peptide microarray binding signal” value in experiment [1] (peptide modifications: H3R8me1, binder concentration: 50 nM) came out at 0.00589 ± 0.00021; in experiment [1] (peptide modifications: H3R8me1, binder concentration: 500 nM), 0.00448 ± 0.00015; in experiment [2] (peptide modifications: H3R8me1, binder concentration: 10 nM) it was 0.0037 ± 7.9e-05; in experiment [2] (peptide modifications: H3R8me1, binder concentration: 100 nM) it was 0.00262; in experiment [3] (setting [15]) it was 0.0014 ± 0.00011; in experiment [3] (setting [16]) it was 0.00417 ± 0.00061. The “peptide microarray binding signal” value in experiment [4] (setting [15]) was determined as 0.00305 ± 0.00038; in experiment [4] (setting [16]), 0.00755 ± 0.00014.

B7: H3 5-17 Q T A Rme Kme S T G G K A P R (peptide)
chain: QTARKSTGGKAPR
For B7, the “peptide microarray binding signal” value in experiment [1] (peptide modifications: H3R8me1 H3K9me1, binder concentration: 50 nM) turned out to be 0.01 ± 0.0016; in experiment [1] (peptide modifications: H3R8me1 H3K9me1, binder concentration: 500 nM) it was 0.0241 ± 0.0051; in experiment [2] (peptide modifications: H3R8me1 H3K9me1, binder concentration: 10 nM) it was 0.0382 ± 0.016; in experiment [2] (peptide modifications: H3R8me1 H3K9me1, binder concentration: 100 nM) it was 0.0483 ± 0.0026; in experiment [3] (setting [17]), 0.0217 ± 0.00038; in experiment [3] (setting [18]), 0.0201 ± 0.0019. The “peptide microarray binding signal” value in experiment [4] (setting [17]) is 0.034 ± 0.009; in experiment [4] (setting [18]), 0.0236 ± 0.0018.

B8: H3 5-17 Q T A Rme Kme3 S T G G K A P R (peptide)
chain: QTARKSTGGKAPR
As to B8, the “peptide microarray binding signal” value came out at 0.00652 ± 0.00076 in experiment [1] (peptide modifications: H3R8me1 H3K9me3, binder concentration: 50 nM); 0.0104 ± 0.0013 in experiment [1] (peptide modifications: H3R8me1 H3K9me3, binder concentration: 500 nM); 0.0116 ± 0.00032 in experiment [2] (peptide modifications: H3R8me1 H3K9me3, binder concentration: 10 nM); 0.0168 ± 0.002 in experiment [2] (peptide modifications: H3R8me1 H3K9me3, binder concentration: 100 nM); 0.0438 ± 0.013 in experiment [3] (setting [19]); 0.0394 ± 0.0046 in experiment [3] (setting [20]). In addition, the “peptide microarray binding signal” value in experiment [4] (setting [19]) was found to be 0.185 ± 0.023; in experiment [4] (setting [20]) it was 0.243 ± 0.0063.

B9: H3 5-17 Q T A Rcit K S T G G K A P R (peptide)
chain: QTARKSTGGKAPR
Consider B9, for which the “peptide microarray binding signal” value in experiment [1] (peptide modifications: H3R8cit, binder concentration: 50 nM) is 0.0063 ± 0.00069; in experiment [1] (peptide modifications: H3R8cit, binder concentration: 500 nM), 0.00719 ± 0.0018; in experiment [2] (peptide modifications: H3R8cit, binder concentration: 10 nM), 0.0115 ± 0.0029; in experiment [2] (peptide modifications: H3R8cit, binder concentration: 100 nM), 0.00574 ± 0.00039; in experiment [3] (setting [21]), 0.00504 ± 0.0019; in experiment [3] (setting [22]), 0.0142 ± 0.0043. Moreover, the “peptide microarray binding signal” value in experiment [4] (setting [21]) turned out to be 0.00642 ± 0.0027; in experiment [4] (setting [22]), 0.00588 ± 0.00093.

B10: H3 5-17 Q T A Rcit K S Tph G G K A P R (peptide)
chain: QTARKSTGGKAPR
As to B10, the “peptide microarray binding signal” value in experiment [1] (peptide modifications: H3R8cit H3T11ph, binder concentration: 50 nM) was found to be 0.00404 ± 0.00028; in experiment [1] (peptide modifications: H3R8cit H3T11ph, binder concentration: 500 nM), 0.0123 ± 0.0011; in experiment [2] (peptide modifications: H3R8cit H3T11ph, binder concentration: 10 nM), 0.0179 ± 0.0072; in experiment [2] (peptide modifications: H3R8cit H3T11ph, binder concentration: 100 nM) it was 0.0242 ± 0.0054; in experiment [3] (setting [23]), 0.00285 ± 4.3e-05; in experiment [3] (setting [24]) it was 0.002511 ± 2.2e-05. The “peptide microarray binding signal” value in experiment [4] (setting [23]) came out at 0.00142 ± 0.00018; in experiment [4] (setting [24]), 0.00115 ± 2e-05.
